Assay results taken from PubChem BioAssay (NCI).
Compounds without any hit were thinned out: in the full panel of roughly 83,000, 20% have a hit.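 Results are percent growth after 48 hours of single-concentration exposure. 100 means growth as in untreated cells, lower positive values show inhibition; negative values down to -100 show cell death.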 Unmarked numbers belong to inactive results. Activity calls are given as the source filed them. The calls were made as follows: active = growth percent below 10; inactive = the rest.

Experiments:
Assay in all cases: NCI-60 one-dose screen, 48 h (100 = growth as untreated, 0 = no growth, -100 = all killed)
Details in all cases: 10 µM unless noted
[1] = test system: SK-MEL-2 melanoma
[2] = test system: EKVX NSCLC
[3] = test system: SN12C renal
[4] = test system: UO-31 renal
[5] = test system: TK-10 renal
[6] = test system: ACHN renal
[7] = test system: A498 renal
[8] = test system: CCRF-CEM leukemia
[9] = test system: MOLT-4 leukemia
[10] = test system: SR leukemia
[11] = test system: RPMI-8226 leukemia
[12] = test system: OVCAR-8 ovarian
[13] = test system: OVCAR-5 ovarian
[14] = test system: OVCAR-4 ovarian
[15] = test system: SK-OV-3 ovarian
[16] = test system: IGROV1 ovarian
[17] = test system: OVCAR-3 ovarian
[18] = test system: HS 578T breast
[19] = test system: NCI/ADR-RES ovarian

| Compound | growth [1] [%] | growth [2] | growth [3] | growth [4] | growth [5] [%] | growth [6] | growth [7] [%] | growth [8] | growth [9] | growth [10] | growth [11] | growth [12] [%] | growth [13] [%] | growth [14] [%] | growth [15] [%] | growth [16] | growth [17] | growth [18] [%] | growth [19] |
| --- | --- | --- | --- | --- | --- | --- | --- | --- | --- | --- | --- | --- | --- | --- | --- | --- | --- | --- | --- |
| O=c1ccccc(-c2ccc(Br)cc2)c1O | 12 | 6.92% (active) | 6.62% (active) | -10.6% (active) | 21.5 | 6.35% (active) | 31.7 | 3.29% (active) | 5.09% (active) | 4.69% (active) | 9.5% (active) | 13 | 54.9 | 30 | 19.7 | 12.4% | 25.8% | 51.8 | 7.78% (active) |
| CC(=O)c1cc2c(N)c(C(=O)Nc3cccc4ccccc34)sc2nc1C | 36.5 | 46.4% | 40.9% | 42.9% | 56.2 | 47.6% | 13.6 | 6.95% (active) | 24% | 12.7% | 10.2% | 21.5 | 64 | 59.6 | 26.8 | 34.7% | -5.38% (active) | 38.2 | 16.3% |
| O=C(CN1CCCCC1)Nc1ccc2oc(=O)ccc2c1 | 96.8 | 101% | 101% | 79.1% | 108 | 111% | 106 | 86% | 83.1% | 84.4% | 90.7% | 97.8 | 122 | 120 | 109 | 102% | 111% | 97 | 107% |
| CCc1nc(N)nc(N)c1C#CC(C)c1cc(-c2ccnc(C)c2)c2oc(C)nc2c1 (stereo unspecified) | 30.1 | 19.2% | 6.91% (active) | 9.81% (active) | 25.2 | 9.82% (active) | 10.8 | 0.474% (active) | 1.69% (active) | 3.38% (active) | 2.39% (active) | 18.6 | 36.8 | 51 | 16.8 | 2.77% (active) | 17% | 26.4 | 11.5% |
